# Mcl-1 Bim block: inhibitors of Bim-Mcl-1 interaction, human; Q07820; Bead-based flow cytometry, Bim peptide-Mcl-1 binding; inhibition, % at 10 µM; actives 0.1% (n = 190,000); AID 1009; in the data active = inhibition above about 40%;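 note: 0% = no compound tracer wells and 100% = peptide blocker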
# Target sequence (Q07820 whole entry, looked up): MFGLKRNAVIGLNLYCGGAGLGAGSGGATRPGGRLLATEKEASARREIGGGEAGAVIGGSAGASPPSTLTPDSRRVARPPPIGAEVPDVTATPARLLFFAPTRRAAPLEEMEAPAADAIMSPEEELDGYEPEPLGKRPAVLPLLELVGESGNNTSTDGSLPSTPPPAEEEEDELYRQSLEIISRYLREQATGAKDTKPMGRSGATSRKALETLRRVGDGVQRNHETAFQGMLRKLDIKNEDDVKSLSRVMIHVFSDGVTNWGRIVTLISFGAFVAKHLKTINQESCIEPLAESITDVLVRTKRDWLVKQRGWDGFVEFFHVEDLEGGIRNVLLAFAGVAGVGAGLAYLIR
# Mcl1 Noxa PPI: disrupts binding of human Mcl-1 to Noxa peptide. TR-FRET Mcl-1/Noxa peptide binding, 2 h. AID 1022. inhibition, % at 21.7 µM. Q07820. actives 1.5% (n = 220,000);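 active = compounds that cut the protein-peptide binding signal by more than 50% relative to plate controls in a single-dose test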;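 note: His-tagged Mcl-1 with rhodamine Noxa BH3 peptide and terbium anti-His antibody; 0% = Mcl-1 plus Noxa peptide wells and 100% = peptide-only wells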
# Hck-Nef inh: inhibitors of human Hck kinase activated by Nef. P08631. Recombinant Hck-YEEI plus Nef, Z-Lyte FRET kinase assay. inhibition, % at 20 µM. actives 0.68% (n = 220,000);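 active = Hck-Nef kinase inhibition above about 50%, limit read from the data; inactive = inhibition below that limit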;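 note: 0% = DMSO with Hck plus Nef and 100% = Hck alone without Nef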
# Pf gametocyte: kills late stage P. falciparum gametocytes; P. falciparum stage V gametocytes, ATP luminescence, 24 h; inhibition, % at 10.9 µM; actives 0.065% (n = 150,000); AID 743093;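 active = inhibition above the mean plus 3 SD of compounds within the control limits, set per campaign, cut at about 38% in these data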;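 note: 0% = DMSO wells and 100% = medium only without gametocytes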
# 14-3-3 Bad PPI: disrupts binding of bovine 14-3-3 zeta to phospho-Bad peptide; P63103; TR-FRET 14-3-3zeta/Dy647-pBad peptide displacement, 1 h; inhibition, % at 21.7 µM; actives 0.71% (n = 220,000); AID 781;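 active = inhibition above about 70%, limit read from the data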;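 note: 0% = full 14-3-3 plus peptide FRET controls and 100% = background without 14-3-3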
# Target sequence (P63103 whole entry, looked up): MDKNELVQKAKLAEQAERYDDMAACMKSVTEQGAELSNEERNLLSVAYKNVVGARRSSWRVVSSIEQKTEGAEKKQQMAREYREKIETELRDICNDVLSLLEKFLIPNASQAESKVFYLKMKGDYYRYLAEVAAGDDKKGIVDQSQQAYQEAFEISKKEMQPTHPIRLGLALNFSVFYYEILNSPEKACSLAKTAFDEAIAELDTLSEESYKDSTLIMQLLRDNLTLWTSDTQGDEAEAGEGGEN
# Mcl1-Bid inh: Mcl-1/Bid interaction inhibition. actives 0.97% (n = 220,000). TR-FRET Mcl-1/Bid-Dy647 peptide binding, 1536-well. Q07820. inhibition, % at 21.7 µM;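 active = compounds that cut the binding signal by more than half at the single screening dose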;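 note: His-tagged Mcl-1 with europium anti-His antibody binding Bid BH3 peptide; 0% = Mcl-1 plus peptide wells and 100% = peptide-only wells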
# * hit, by the source's call; . = no result shown; [ ] = dose if it differs, or a comment. A selection: hits, their analogues and other compounds. The true share with any hit is near 2.9%.
SMILES,Mcl-1 Bim block,Mcl1 Noxa PPI,Hck-Nef inh,Pf gametocyte,14-3-3 Bad PPI,Mcl1-Bid inh
Nc1ccc(Cc2ccc(N)c(O)c2)cc1O,2.0,87.1*,16.0,27.4,47.5,27.3
Cc1ccc(COc2cccc3c2CCN(Cc2ccc(F)cc2)C3=O)cc1,-3.0,12.4,1.4,.,3.9,53.9*
CC(=C/c1ccccc1)/C=C1/SC(N2CCOCC2)=NC1=O,0.0,39.9,-0.7,.,7.2,63.7*
Cc1nn(C)cc1C(C(=O)NC1CCCCC1)N(Cc1ccc(F)cc1)C(=O)c1cnccn1 (centres undefined),-1.0,4.9,-16.2,0.2,1.3,-13.5
Cc1cc(N/N=C/c2ccc(O)cc2)nc(NS(=O)(=O)c2ccccc2)n1,7.0,53.5*,0.7,-11.9,4.8,-11.3
Oc1ccc(C(=S)N2CCCCC2)cc1Cl,0.0,21.5,1.9,-22.7,-7.7,-30.3
CCn1c(C)nc2cc(C(=O)N/N=C/c3cccc(OC)c3O)ccc21,2.0,64.7*,-48.0,-44.0,-15.1,-38.1
COc1ccc(CN2C(=O)c3cccnc3C2Nc2ccc(C)cc2)cc1 (centres undefined),0.0,20.3,-5.5,.,28.2,11.6
C1CN(c2nc3nonc3nc2N2CCSCC2)CCO1,.,20.2,16.0,-9.2,-10.4,-17.8
O=C(NN=C1C2CC3CC1CC(Cl)(C3)C2)c1ccccn1,-1.0,67.4*,21.6,-18.1,8.8,10.0
CC(=O)NC1C(=O)N=C(SC(C)C(=O)Nc2cccc(Cl)c2)NC1=O (centres undefined),0.0,19.1,-1.8,2.2,87.4*,-25.7
CCCN1CCC(=O)N([C@H](CSc2ccc(Br)cc2)c2ccccc2)CC1,.,33.1,8.7,.,-3.0,6.4
Cc1ncc(CO)c(/C=N/NC(=O)c2cc(O)c(O)c(O)c2)c1O,4.0,67.1*,-28.7,.,-1.8,-65.8
COC(=O)CSc1nc(C)c(C)c(C)c1C(N)=O,0.0,24.6,-0.7,-9.6,-3.0,70.0*
Cc1cccc(-c2oc(C)c(C)[n+]2[O-])c1,-2.0,16.2,-14.1,.,72.5*,26.3
CCNS(=O)(=O)c1ccc2c(c1)n(C)c(=O)n2C,-1.0,-0.9,-13.7,.,-8.0,5.3
CCc1ccc(OCc2nnc(SCCN3CCOCC3)n2CC)cc1,-1.0,34.4,0.9,-15.0,66.0,57.7*
O=C1OC(c2cccs2)=N/C1=C/c1ccc(-c2cccc(C(=O)O)c2)o1,4.0,95.8*,115.8*,1.3,76.0*,79.4*
Cc1ccc(C)c(NC(=S)N2CCCCCC2)c1,-23.0,0.5,0.7,-14.2,-11.8,-13.9
Nc1cc(N)nc(SCC(=O)c2ccc3c(c2)NC(=O)CO3)n1,-4.0,2.8,17.2,-6.1,-5.5,-34.6
CN(C)CCCOc1ccc(Cl)cc1Br,-4.0,30.3,-0.3,-16.2,7.2,53.4*
Cc1nc(NCc2ccccn2)c2ccccc2n1,0.0,-23.5,1.1,.,70.3*,-30.9
Cc1ccc2nc(-c3ccc(SCC(=O)Nc4nnc(C)s4)nc3)[nH]c2c1,-4.0,68.2*,8.5,25.4,31.0,70.1*
CC(C)OCCCNc1ncc2c(n1)CC(c1ccccc1)CC2=O (centres undefined),2.0,60.0*,21.7,-4.6,-15.4,-50.5
CCN1CCc2c(sc(N)c2C#N)C1,1.0,43.9,8.7,26.2,-0.8,-12.7
SMILES,Mcl-1 Bim block,Mcl1 Noxa PPI,Hck-Nef inh,Pf gametocyte,14-3-3 Bad PPI,Mcl1-Bid inh
COc1ccc(OCC(=O)Nc2cc(NC(=O)COc3ccc(OC)cc3)cc(C(=O)O)c2)cc1,.,.,.,0.0,.,.
CCNCc1cc([N+](=O)[O-])ccc1OCC,-1.0,12.4,20.5,-3.9,13.1,-6.9
O=C(c1ccccc1)c1ccc(OCCOCCN2CCN(Cc3ccccc3)CC2)cc1,-1.0,11.0,14.5,30.8,57.7,28.6
O=C(O)c1ccc(N=Nc2c(O)[nH]c3cc(Cl)ccc23)cc1,.,61.9*,-21.7,-1.8,1.2,-57.6
CCOC(=O)N1CCN(C(=O)c2cccn3c(=O)c4c5c(sc4nc23)CCCC5)CC1,-3.0,12.4,-11.9,17.0,-8.1,-17.6
CC(=O)N1CCN(CC(=O)Nc2cc([N+](=O)[O-])ccc2Cl)CC1,-1.0,2.1,6.9,2.7,-3.0,-48.2
CCN(CC)c1cc(Oc2ccccc2)ncn1,-4.0,5.2,3.8,-10.6,-2.7,15.7
O=C(Cc1ccc(S(=O)(=O)N2CCOCC2)s1)Nc1ccc2c(c1)CCC2,-1.0,-2.3,-0.8,-5.5,2.9,-8.4
CC(=O)N(C1=C(Cl)C(=O)c2ccccc2C1=O)C1CCCCC1,.,90.7*,-39.5,16.1,-3.1,-20.0
Cc1cccc(CN2CCc3c(OCC(=O)NCc4ccco4)cccc3C2=O)c1,-7.0,3.3,-1.4,.,5.7,95.4*
CN(CC(O)CN)CC(O)CN1CCCCC1 (centres undefined),0.0,6.6,0.7,-4.8,45.1,-21.7
c1ccc(CNc2nc(NCc3ccccc3)c3ccccc3n2)cc1,.,59.6*,-179.3,.,41.8,24.4
COc1cc(/C=C2\SC(=S)NC2=O)ccc1OS(=O)(=O)c1ccccc1,-13.0,79.0*,16.7,.,-7.4,-60.1
CCCCCCCN1C=CC(=O)CC1,.,8.4,14.5,-10.6,-1.4,-145.5
Cc1ccccc1Nc1nnc(SCC(=O)NCc2ccco2)s1,-3.0,60.6*,0.2,.,-0.9,-20.5
COc1ccc(C(=O)O)cc1S(N)(=O)=O,-4.0,5.9,19.5,.,-10.9,-3.5
CCN(CC)CCCNC(=O)CCC(=O)Nc1ccc2nc(N3CCC(C)CC3)cc(C)c2c1,-2.0,1.5,87.6*,-15.8,0.6,-15.4
Cc1cc(=O)[nH]c(SCC(=O)c2ccc3c(c2)NC(=O)CO3)n1,.,18.1,-4.0,19.2,3.5,96.8*
O=[N+]([O-])c1cccc(-c2nc3ccc([N+](=O)[O-])cc3[nH]2)c1,2.0,58.1*,9.9,0.5,10.2,10.1
COC(=O)c1ccc(Sc2ccccn2)c([N+](=O)[O-])c1,-5.0,-2.0,4.0,-17.9,-8.4,54.8*
CN(CCOc1ccccc1)CC(=O)Nc1cccc(Br)c1,-7.0,29.3,23.1,.,73.5*,31.4
CC(C)C1NCCc2c1sc1ccccc21 (centres undefined),.,.,.,6.8,.,.
CN(C)S(=O)(=O)c1ccc(C(=O)OCC(=O)c2ccc3c(c2)NC(=O)CO3)cc1,.,-10.8,7.4,14.4,10.2,7.6
COc1ccc(C2=NN(c3nc(-c4ccccc4)c(CC(=O)O)s3)C(c3ccco3)C2)cc1 (centres undefined),0.0,85.1*,17.3,-23.1,-21.9,-125.2
Cc1[nH]c(=O)[nH]c(=O)c1S(=O)(=O)NCCc1ccc(S(N)(=O)=O)cc1,0.0,58.1*,-11.6,-1.6,-11.7,-13.9

# Compound activity as filed in PubChem BioAssay.
